Results from PubChem BioAssay.

test: JC-1 mitochondrial potential readout, lung cancer cells – cell-based, A549, JC-1 fluorescence, basal, 24 h, 100 nL, profiling panel (AID 1138); details: higher = more signal;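 also: A549 lung adenocarcinoma cells under basal conditions with no added stimulus; test concentration not given here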

Row | Structure (SMILES) | z-score
1 | C=CCc1cccc([C@@H]2[C@@H](C)CC[C@H]3C(=O)N4[C@H](c5cccc(CC=C)c5)[C@@H](C)CC[C@H]4C(=O)N23)c1 | 3.36
2 | CCCCCCc1nc(C2CC2)c(C)c2c1[Si](C(C)C)(C(C)C)OC2 | -0.451
3 | CC(C)(C)OC(=O)CC[C@]1(C(=O)NCCN2CCOCC2)N=C(c2ccc(OCCCO)cc2)O[C@H]1c1ccccc1CN=[N+]=[N-] | 0.22
4 | CCOC(=O)C[C@H]1[C@H](OC(=O)c2ccccc2-c2ccccc2)[C@@H](NC(=O)c2ccc(-c3ccccc3)cc2)c2cc(OCCCO)ccc2N1C(=O)Cc1ccc(OC)cc1 | 0.78
5 | C=CCN1C(=O)[C@@]2(Cc3ccccc3)N=C(c3ccc(OCCCO)cc3)O[C@H]2c2ccccc21 | -0.993
6 | C=CCC(OC(C)=O)[C@@H]1[C@@H](N(Cc2cc3ccccc3o2)C(=O)c2ccc(C)cc2)c2cc(OCCCO)ccc2N1C(=O)c1ccc2ccccc2n1 (stereo partly specified) | 1.57
7 | C=C(C(=O)CC[C@H](OC(=O)c1ccccc1-c1ccccc1C(=O)O)c1ccc(CO)o1)C(C)C | -0.528
8 | O=C(CS)NCCCCCNC(=O)[C@H]1C[C@H]2C(=O)N3CCC[C@H]3C(=O)N2[C@H]1c1ccc(O)cc1 | 1.54
9 | N#Cc1ccc(NN2C(C(O)CCc3ccccc3)C=CC3C(=O)N(c4ccccc4)C(=O)C32)cc1 (stereo unspecified) | -0.3
10 | O=[N+]([O-])c1ccc(C[n+]2ccc3ccc(O)cc3c2)o1 | 1.25
11 | Cc1ccc(S[C@]2(C(=O)NC(C)C)CC(=O)N(Cc3cc(C(F)(F)F)cc(C(F)(F)F)c3)[C@@H]2c2ccc(CO)cc2I)cc1 | 0.598
12 | COC(=O)[C@@]1(Cc2ccccc2N=[N+]=[N-])N=C(c2ccc(OCCCO)cc2)O[C@H]1c1ccccc1CN=[N+]=[N-] | 1.02
13 | O=C(NCc1ccccc1)c1ccc(Br)cc1[N+](=O)[O-] | 0.543
14 | C=C(COC)/C(=C/C[C@H](OC(C)=O)c1ccc(OCCO)cc1)c1cnc2ccccc2c1 | 1.8
15 | COc1cc2c(cc1OC)CN(C(=O)[C@H]1[C@@H]3C(=O)O[C@@H](c4ccccc4)[C@@H](c4ccccc4)N3[C@@H](c3ccccc3OCCO)[C@]13C(=O)Nc1ccc(C#CC4(O)CCCCCC4)cc13)CC2 | -0.627
16 | COCCOC(=O)N1C(=O)[C@@]2(c3cc(C#CCCO)ccc31)[C@H](c1ccc(O)cc1)N1[C@H](c3ccccc3)[C@H](c3ccccc3)OC(=O)[C@H]1[C@@H]2C(=O)Nc1nc2ccccc2s1 | -2.54
17 | CC[C@H]1C2=C3C(CC[C@H]4C(OC)OC[C@](C)([C@@H]34)N(C(=O)OC(C)(C)C)C2)C(CO)C1CO (stereo partly specified) | 1.16
18 | CN(C)C(=O)[C@@]1(Cc2ccccc2N=[N+]=[N-])N=C(c2ccc(OCCCO)cc2)O[C@H]1c1ccccc1CN=[N+]=[N-] | 2.31

Row | Structure (SMILES) | z-score
19 | CC(C)[C@H]1NC(=O)[C@@]23C(=O)N[C@@H](Cc4ccccc4)C2[C@H](C)[C@@]2(C)O[C@H]2C3/C=C/C/C=C\CNC(=O)[C@H](C)NC1=O (stereo partly specified) | -0.134
20 | O=C1c2ccccc2[C@](Cc2ccccc2I)(C(=O)NCc2ccccc2)[C@H](c2ccc(CO)cc2)N1Cc1ccccc1C(F)(F)F | 1.11
21 | O=C1c2ccccc2[C@](Cc2ccccc2I)(C(=O)NCC(F)(F)F)[C@H](c2ccc(CO)cc2)N1Cc1ccccc1C(F)(F)F | 1.67
22 | CCC1=C2CN(Cc3ccccc3Br)[C@@H]([C@@H](O)Cc3ccccc3)C2C=CCC1 (stereo partly specified) | -0.7
23 | C=CCc1cccc([C@H]2N[C@H](C(=O)O)CC[C@@H]2C)c1 | 0.809
24 | COC(=O)C1=CC(c2ccc(CO)cc2)=CC(c2cccs2)N(Cc2cccc(OC(F)(F)F)c2)C=C1C(=O)OC (stereo unspecified) | 1.49
25 | C=C(CCCC)C(=O)CC[C@@H](OC(=O)c1cccnc1)c1cccc(OCCO)c1 | 3.35
26 | CO[C@H]1COC(=O)[C@H](Cc2ccccc2)NC(=O)CC=C[C@@H](C)[C@H](OC)COC(=O)CC=C[C@@H]1C | 1.64
27 | COCCOC(=O)N1C(=O)[C@@]2(c3cc(C#CCC(C(=O)OC)C(=O)OC)ccc31)[C@H](C(=O)N1CCN(c3ncccn3)CC1)[C@H]1C(=O)O[C@H](c3ccccc3)[C@H](c3ccccc3)N1[C@@H]2c1ccc(O)cc1 | 1.95
28 | CCCC=C(CCC)[C@@H](NS(=O)(=O)c1cccc(C(F)(F)F)c1)c1ccc(C(=O)OC)cc1 | 0.622
29 | NC(=O)[C@H]1[C@@H]2C(=O)O[C@@H](c3ccccc3)[C@@H](c3ccccc3)N2[C@@H](c2ccc(O)cc2)[C@]12C(=O)Nc1ccc(C#CCCO)cc12 | -1.14
30 | O=C(O)[C@@H]1Cc2c([nH]c3ccccc23)[C@@H](c2ccccc2)N1 | 0.375
31 | COc1cc2c(cc1OC)CN(C(=O)[C@@H]1[C@H]3C(=O)O[C@H](c4ccccc4)[C@H](c4ccccc4)N3[C@H](c3ccccc3OCCO)[C@@]13C(=O)Nc1ccccc13)CC2 | 0.447
32 | CCCC=C(CCC)[C@@H](NS(=O)(=O)c1ccc(-c2ccccc2)cc1)c1ccc(C(=O)OC)cc1 | -2.58
33 | O=C/C=C/c1ccccc1Cl | 0.653
34 | [N-]=[N+]=NCc1ccccc1[C@H]1OC(c2ccc(OCCCO)cc2)=N[C@@]1(Cc1ccccc1N=[N+]=[N-])C(=O)NCc1ccccc1 | 0.623
35 | O=C1c2ccccc2[C@](Cc2ccccc2I)(C(=O)O)[C@H](c2ccc(CO)cc2)N1C1CCCCC1 | -0.254
36 | C=CCC(OC(C)=O)[C@@H]1[C@@H](N(Cc2cc3ccccc3o2)C(=O)Cc2ccc(F)cc2)c2cc(OCCCO)ccc2N1C(=O)c1ccc(-c2ccccc2)cc1 (stereo partly specified) | 2.35
